The text below walks through data of PubChem BioAssay AID2685 (National Center for Advancing Translational Sciences (NCATS), 2010).

Hit rate of the full screen: of about 320,000 compounds, about 2,100 (0.66%) were called active. Inconclusive results (about 53%) are left out. Calls come from the whole dose curve; as a rule, active = well fitted inhibition curve with a large enough effect in the signal ratio, with a control signal flat (not every such curve was filed as active); inconclusive = small, poorly fitted or top-dose-only effect, or effect the other way, or a change in a side signal; inactive = flat fitted curve, though single readings scatter; the % refers to the signal ratio. For the sample, actives were picked, then their nearest neighbours and some compounds at random.
Potency is the fitted concentration of half-maximal effect.

A short description of this experiment: qHTS Assay for Lipid Storage Modulators in Drosophila S3 Cells.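 For cell number change: cells counted by Cell Tracker Red CMTPX staining in the red channel.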 The note with it: BODIPY lipid droplet fluorescence, 18-24 h, cells fed with added oleic acid; cell number change: measured here: cell count max response; series mostly up to 46.1 µM. An outline of the steps:
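Drosophila S3 cells got compounds at several concentrations plus oleic acid (400 uM solution). Laser-scanning cytometry with 488 nm excitation read lipid droplets at 500-530 nm and cells at 575-640 nm. Percent activity was relative to 20 uM Triacsin C.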
With `Cc1ccc(S(=O)(=O)N(CC(=O)NCCSc2ccccn2)c2cc(C)cc(C)c2)cc1`, the Potency result was “inactive” and the cell number change is -8.96%. Taken in the same sequence, the figures for `CCN(CC)S(=O)(=O)c1ccc(OC)c(NC(=O)C2CC(=O)N(c3ccc4c(c3)OCCO4)C2)c1` (stereo not drawn) were “inactive” and -25.9%. Taken in the same sequence, the figures for `CC(=O)N1CCN(c2ccccc2NC(=O)COc2cc(C)cc(C)c2)CC1` were “inactive” and 13.5%. Taken in the same sequence, the figures for `O=C(O)c1cccc(Nc2ncnc3ccc(Br)cc23)c1` were “inactive” and -2.61%.

Regarding `CCOc1cc(/C=N/NC(=O)c2ccncc2)ccc1OC(=O)c1ccccc1`, the Potency was 12.6 µM (active) and the cell number change turned out to be -17.2%.

In the case of `Cc1cc(C)cc(NC(=O)CN2CCN(c3ncccn3)CC2)c1`, the Potency entry was “inactive” and the cell number change turned out to be 8.39%.

As for `COC(=O)c1c(N)sc(C(=O)N2CCOCC2)c1C`, the Potency entry was “inactive” and the cell number change is 8.28%. Taken in the same sequence, the figures for `CC(=O)NCC(=O)N(Cc1ccco1)C1(C(=O)NC2CCCC2)CCCCC1` were “inactive” and 17.4%.

`CCN1CCN(C(=O)CNC(=O)c2nn(-c3ccc(OC)cc3)c(=O)c3ccccc23)CC1`: the Potency entry was “inactive” and the cell number change was 8.11%. For `COc1ccc(-c2csc3ncnc(N4CCN(S(=O)(=O)c5ccccc5C#N)CC4)c23)cc1` the same measures were 7.31 µM (active) and -21.2%. Taken in the same sequence, the figures for `COCCCNC(=O)CCNS(=O)(=O)c1ccc(C)cc1` were “inactive” and 9.83%. Taken in the same sequence, the figures for `CCOCCCNC(=O)CCC(=O)NNc1nc2ccccc2c2nc(-c3ccccc3)nn12` were “inactive” and -6.89%.

For the compound `COC(=O)[C@@]1(Cc2ccc(OC)cc2)[C@H]2c3cc(C(=O)N4CCCC4)n(CCSCCO)c3C[C@H]2CN1C(=O)c1ccccc1`, the Potency result is “inactive” and the cell number change is 0.624%. For `CCc1ccc2oc(=O)cc(CN3CCN(Cc4ccccc4)CC3)c2c1` the same measures were “inactive” and 4.49%. Taken in the same sequence, the figures for `Cc1cc(C)c(O)c(NC(=S)NC(=O)Cc2ccccc2)c1` were “inactive” and -14.2%. Consider `CCn1c(=O)c(=O)[nH]c2c(=O)oc3ccc(S(=O)(=O)Nc4ccc(OC)cc4)cc3c21`, for which the Potency was 4.61 µM (active) and the cell number change is 1.26%. Taken in the same sequence, the figures for `COc1cccc(/C=C/C(=O)N2CCN(c3ccccn3)CC2)c1` were “inactive” and -5.2%.

Consider `CC(C)(C)OC(=O)NOCC(=O)N(Cc1ccccc1)CC(O)COc1ccccc1` (stereo not drawn), for which the Potency is 7.31 µM (active) and the cell number change is -1.25%. Regarding `COc1ccc(NS(=O)(=O)c2cccc(C(=O)NCC3(N4CCOCC4)CCCCC3)c2)cc1`, the Potency result was “inactive” and the cell number change stood at 1.17%. For `COc1ccccc1NC(=O)C1CCCN(S(=O)(=O)c2ccccc2)C1` (stereo not drawn) the same measures were 5.8 µM (active) and -11%. Taken in the same sequence, the figures for `CCCOc1cccc(C2/C(=C(/O)c3ccncc3)C(=O)C(=O)N2CCCN(C)C)c1` (stereo not drawn) were “inactive” and -3.79%.

`Cc1ccc2c(COC(=O)c3ccccc3Br)cc(=O)oc2c1`: the Potency result is “inactive” and the cell number change was 8.73%. With `COc1ccc(OC)c(NC2c3ncccc3C(=O)N2Cc2ccco2)c1` (stereo not drawn), the Potency result was “inactive”. For `Cc1cc(=O)oc2c3c(cc(OCC(=O)NCC(=O)O)c12)OC(C)(C)CC3`, the Potency entry was “inactive” and the cell number change stood at 13.8%. For `Cc1c(C(=O)N(Cc2ccc(Cl)cc2)C2CCS(=O)(=O)C2)oc2ccccc12` (stereo not drawn) the same measures were 9.2 µM (active) and -19.8%. For `CCOc1cc(N2CCOCC2)c(OCC)cc1NC(=O)CSc1n[nH]c(N)n1` the same measures were “inactive” and 21.7%.

In the case of `CC(=O)Nc1cccc(Oc2ncnc3scc(-c4ccccc4)c23)c1`, the Potency result is “inactive” and the cell number change was determined as 1.71%. As to `COc1cc(CNC2CCCCC2OC)cc(OC)c1OC` (stereo not drawn), the Potency entry was “inactive” and the cell number change was 3.58%. Taken in the same sequence, the figures for `O=C(Nc1ccncc1)c1sc2ccccc2c1Cl` were “inactive” and 17.8%. For `CC(=O)c1c(C)[nH]c(C(=O)OCC(=O)N2CC(=O)Nc3ccccc32)c1C` the same measures were “inactive” and 17.6%. Taken in the same sequence, the figures for `Cc1onc(-c2ccccc2Cl)c1C(=O)NCCCc1ccccc1` were “inactive” and -24%. Take `O=C(COC(=O)c1ccccn1)NCc1ccccc1Cl`: the Potency entry is “inactive”. With `C/C(=N\O)C(=O)Nc1ccccc1`, the Potency entry is “inactive” and the cell number change is 5.48%. Take `Cc1ccc(S(=O)(=O)N2CCN(C(=O)CSc3ccc(Cl)cc3)CC2)cc1`: the Potency result was “inactive” and the cell number change stood at -6.45%. Turning to `Cn1c(=O)n(C)c2cc(CN3C(=O)OC(C)(C)C3(C)O)ccc21` (stereo not drawn), the Potency entry was “inactive”.

As for `CCn1c(CSCc2ccc(F)cc2)nnc1SCC(=O)NCc1ccccc1`, the Potency result was “inactive”.

Take `CCCCn1c(N)c(N(CC)C(=O)c2ccccc2F)c(=O)[nH]c1=O`: the Potency was 8.2 µM (active) and the cell number change was determined as 6.41%.

As to `CCN(Cc1ccccc1)Cc1cccc([N+](=O)[O-])c1`, the Potency result was “inactive”. For the compound `CN(C)S(=O)(=O)c1ccc(N2CCCC2)c(C(=O)Nc2ccc(C(N)=O)cc2)c1`, the Potency result was “inactive”. For the compound `C=C(C)CSc1nnc([C@@H]2CCCN2C(=O)OC(C)(C)C)o1`, the Potency entry is “inactive” and the cell number change stood at 9.31%. For `CC(=O)c1ccc(NC(=O)CCCN2C(=O)C(c3ccccc3)Oc3cccnc32)cc1` (stereo not drawn), the Potency result was “inactive” and the cell number change worked out at -3.13%. `Cc1ccc(S(=O)(=O)CCSc2nc(C)cc(C(F)(F)F)c2C#N)cc1`: the Potency is 16.4 µM (active) and the cell number change was -21.5%. `C=CCOc1ccc2ccccc2c1CNn1cn[nH]c1=S`: the Potency result is “inactive” and the cell number change is 10.6%. Consider `COc1ccc(CC(=O)Nc2cccc3c2CCCC3)cc1`, for which the Potency entry was “inactive” and the cell number change was found to be -12.6%. For `CCOc1ccc(NC(=S)N2C3CCCC2CC(NC(=O)C2CC2)C3)cc1` (stereo not drawn) the same measures were “inactive” and 11.2%. Taken in the same sequence, the figures for `Cc1ccc2c(CC(=O)OCc3cc(=O)n4c(n3)sc3ccccc34)coc2c1` were “inactive” and -0.183%. With `CCOc1ccc(CCNC(=O)c2cccc(-n3cnnn3)c2)cc1OCC`, the Potency was 0.0731 µM (active) and the cell number change is -24.8%.
